The test system of one experiment is Staphylococcus aureus. Description: Antibacterial activity against Staphylococcus aureus MRSA ATCC 43300 (CO-ADD:GP_020); MIC in CAMBH media using NBS plates, by Resazurin F(560/590). It is filed as functional. The note with it: Concentration 20 uM, ASSAY_TEST Inhibition of Bacterial Growth, detection method Resazurin, Fluorescence (ex560/em590), MEDIA CAMHB, plate type 384well, CORNING #3640, time 18 hr. A general note: The colour change of resazurin is a common sign of viable cells or microbes.

The next experiment relates to Acinetobacter baumannii. Description: Antibacterial activity against Acinetobacter baumannii ATCC 19606 (CO-ADD:GN_034); MIC in CAMBH media using NBS plates, by Resazurin F(560/590). It is filed as functional. Conditions: Concentration 20 uM, ASSAY_TEST Inhibition of Bacterial Growth, detection method Resazurin, Fluorescence (ex560/em590), MEDIA CAMHB, plate type 384well, CORNING #3640, time 18 hr.

Another experiment concerns Escherichia coli. Nature of the experiment: Antibacterial activity against Escherichia coli ATCC 25922 (CO-ADD:GN_001); MIC in CAMBH media using NBS plates, by Resazurin F(560/590). It is filed as functional. Conditions: Concentration 20 uM, ASSAY_TEST Inhibition of Bacterial Growth, detection method Resazurin, Fluorescence (ex560/em590), MEDIA CAMHB, plate type 384well, CORNING #3640, time 18 hr.

Another experiment deals with Klebsiella pneumoniae. The note with it: Concentration 20 uM; ASSAY_TEST Inhibition of Bacterial Growth; detection method Absorption (OD600); MEDIA CAMHB; plate type 384well; NBS; CORNING #3640; time 18 hr.
Another experiment concerns Candida albicans. Conditions: 20 µM.
Another experiment has as its system Cryptococcus neoformans. The note with it: Concentration 20 uM; ASSAY_TEST Inhibition of Fungal Growth; detection method Resazurin; Absorption (OD600-OD570); plate type 384well; NBS; CORNING #3640.

For part of these data: Potency and affinity values are given separately.

Regarding `O=[N+]([O-])c1c(N2CCN(CCO)CC2)nc2ccccn12`, the Inhibition – broadly, the relative decrease from the control value, in per cent – with Staphylococcus aureus was 9.01%; with Acinetobacter baumannii, -8.14%; in the experiment on Escherichia coli, 6.29%; in the experiment on Klebsiella pneumoniae it was 3.38%; with Candida albicans it was -0.65%; with Cryptococcus neoformans, -4.29%.
Take `CC1(C)c2ccccc2-c2nc3ccccc3cc2C1O` (stereo not given): the Inhibition is 15.31% with Staphylococcus aureus; 7.67% in the experiment on Acinetobacter baumannii; -1.43% in the experiment with Escherichia coli; 14.38% with Klebsiella pneumoniae; 9.47% with Candida albicans; -10.94% in the experiment on Cryptococcus neoformans.
In the case of `CCOC(=O)C1C(=O)C(=O)N(C(C)C)C1C(=O)OCC` (stereo not given), the Inhibition in the experiment on Staphylococcus aureus is 9.9%; with Acinetobacter baumannii, 14.67%; in the experiment with Escherichia coli, -8.18%; in the experiment on Klebsiella pneumoniae it was 12.15%; with Candida albicans, 4.37%; in the experiment with Cryptococcus neoformans, 17.48%.
Consider `CC(=O)Oc1ccc(OC(C)=O)c2c1CC(C)=C(C)C2`, for which the Inhibition in the experiment with Staphylococcus aureus was 4.66%; with Acinetobacter baumannii it was -3.24%; with Escherichia coli, 12.77%; in the experiment with Klebsiella pneumoniae it was 4.69%; in the experiment on Candida albicans, 1.46%; in the experiment with Cryptococcus neoformans, -18.35%.
For `c1ccc2c(c1)Nc1cc3ccccc3cc1S2`, the Inhibition in the experiment on Staphylococcus aureus was 1.39%; in the experiment on Acinetobacter baumannii, -1.02%; in the experiment on Escherichia coli, 3.79%; in the experiment on Klebsiella pneumoniae it was 5.14%; in the experiment on Candida albicans, -0.01%; in the experiment with Cryptococcus neoformans, -3.36%.
Take `Cc1ccc(NC(=O)Nc2cccnc2)cc1NC(=O)Nc1cccnc1`: the Inhibition was 4.86% in the experiment with Staphylococcus aureus; 3.3% with Acinetobacter baumannii; 5.1% in the experiment on Escherichia coli; 8.48% in the experiment on Klebsiella pneumoniae; -3.78% in the experiment with Candida albicans; -10.14% with Cryptococcus neoformans.
`CC1CC(C)(C)NC2(CCCC2)N1` (stereo not given): the Inhibition with Staphylococcus aureus is 12.12%; with Acinetobacter baumannii it was -5.32%; with Escherichia coli it was 5.91%; in the experiment with Klebsiella pneumoniae, 11.32%; with Candida albicans it was -0.15%; in the experiment on Cryptococcus neoformans it was -4.43%.
As for `Nc1ccc(S(=O)(=O)NCC2CCCCO2)cc1` (stereo not given), the Inhibition with Staphylococcus aureus was 11.97%; in the experiment with Acinetobacter baumannii, 6.11%; in the experiment on Escherichia coli, 1.65%; in the experiment on Klebsiella pneumoniae, 16.22%; with Candida albicans it was 0.19%; in the experiment with Cryptococcus neoformans it was -11.32%.
On to `CCc1cccc2[nH]c3cc([N+](=O)[O-])ccc3c12`, for which the Inhibition in the experiment on Staphylococcus aureus was 6.44%; with Acinetobacter baumannii it was 1.17%; in the experiment on Escherichia coli, 2.96%; in the experiment with Klebsiella pneumoniae, -4.47%; in the experiment on Candida albicans it was 9.1%; in the experiment with Cryptococcus neoformans, 12.93%.
Regarding `CC(C)COc1nc2c(c(=O)n(C)c(=O)n2C)n1C`, the Inhibition in the experiment with Staphylococcus aureus is -1.72%; with Acinetobacter baumannii, 11.63%; in the experiment on Escherichia coli, 12.8%; with Klebsiella pneumoniae it was 5.36%; in the experiment with Candida albicans it was 2.67%; in the experiment on Cryptococcus neoformans, -14.97%.
Turning to `O=C(O)/C=C\C(=O)Nc1ccc(-c2ccccc2)cc1`, the Inhibition in the experiment on Staphylococcus aureus is -11.84%; in the experiment with Acinetobacter baumannii it was 13.91%; in the experiment with Escherichia coli it was -6.62%; in the experiment with Klebsiella pneumoniae it was 15.61%; with Candida albicans, 23%; with Cryptococcus neoformans, -5.96%.
In the case of `O=C1/C(=C/c2ccc([N+](=O)[O-])cc2)CCc2ccccc21`, the Inhibition in the experiment with Staphylococcus aureus is 6.03%; in the experiment on Acinetobacter baumannii, -4.9%; in the experiment on Escherichia coli, 11.7%; in the experiment on Klebsiella pneumoniae, 8.24%; in the experiment on Candida albicans it was 3.4%; in the experiment with Cryptococcus neoformans, -8.15%.
In the case of `COc1cc(C(O)c2nc3ccccc3s2)cc(OC)c1OC` (stereo not given), the Inhibition is 9.75% in the experiment on Staphylococcus aureus; -15.16% in the experiment with Acinetobacter baumannii; 6.66% with Escherichia coli; 12.12% with Klebsiella pneumoniae; 9.5% with Candida albicans; -12.06% in the experiment with Cryptococcus neoformans.
Regarding `N#Cc1cc(-c2ccccc2)[nH]c1-c1nccc2ccccc12`, the Inhibition was -0.89% with Staphylococcus aureus; -11.99% in the experiment on Acinetobacter baumannii; 7.81% in the experiment with Escherichia coli; 10.89% in the experiment on Klebsiella pneumoniae; 17.5% in the experiment with Candida albicans; -6.55% with Cryptococcus neoformans.
Consider `CC(C1=C(CCN(C)C)Cc2ccccc21)c1ccccn1.O=C(O)/C=C\C(=O)O` (stereo not given) [DIMETHINDENE MALEATE], for which the Inhibition is 21.63% with Staphylococcus aureus; -11.43% in the experiment with Acinetobacter baumannii; 16.27% in the experiment on Escherichia coli; 18.33% in the experiment with Klebsiella pneumoniae; 1.91% with Candida albicans; -1.76% with Cryptococcus neoformans.
Consider `CCn1c2ccccc2c2cc(NC(=O)Nc3ccc([N+](=O)[O-])cc3C)ccc21`, for which the Inhibition came out at 15.43% with Staphylococcus aureus; 8.35% in the experiment with Acinetobacter baumannii; 6.19% with Escherichia coli; 0.72% with Klebsiella pneumoniae; 18.4% in the experiment on Candida albicans; 0.49% in the experiment with Cryptococcus neoformans.
On to `CC(C)c1cc(C(C)C)n2nc(N)nc2n1`, for which the Inhibition was 6.67% in the experiment with Staphylococcus aureus; 8.95% in the experiment with Acinetobacter baumannii; 5.1% in the experiment on Escherichia coli; 0.39% in the experiment with Klebsiella pneumoniae; -0.42% in the experiment on Candida albicans; -7.51% in the experiment on Cryptococcus neoformans.
Take `Clc1ccccc1-c1nc(-c2ccncc2)no1` [PIFEXOLE]: the Inhibition in the experiment on Staphylococcus aureus was 2.18%; with Acinetobacter baumannii it was -11.63%; with Escherichia coli, 7%; in the experiment with Klebsiella pneumoniae, 9.18%; in the experiment with Candida albicans it was 12.7%; in the experiment on Cryptococcus neoformans, -16.63%.
For the compound `Nc1ccc(/N=N/c2ccccc2Cl)c(N)n1`, the Inhibition was 4.22% in the experiment with Staphylococcus aureus; -1.2% with Acinetobacter baumannii; 2.51% in the experiment with Escherichia coli; 18.4% with Klebsiella pneumoniae; 14.2% in the experiment with Candida albicans; -16.58% with Cryptococcus neoformans.
Take `CC(=O)OCC1OC(COC(C)=O)(c2ccc(C)cc2)C(OC(C)=O)C1OC(C)=O` (stereo not given): the Inhibition is -7.68% with Staphylococcus aureus; -11.43% in the experiment with Acinetobacter baumannii; 15.38% in the experiment on Escherichia coli; 10.58% in the experiment on Klebsiella pneumoniae; -0.8% in the experiment on Candida albicans; -5.49% with Cryptococcus neoformans.
For `C=C(C)CN1C(=O)C(C)S/C1=N/N=C1/SCC(=O)N1C` (stereo not given), the Inhibition is 12.61% in the experiment on Staphylococcus aureus; 8.16% with Acinetobacter baumannii; 1.61% with Escherichia coli; 14.62% with Klebsiella pneumoniae; 6.81% in the experiment on Candida albicans; -8.83% with Cryptococcus neoformans.
As to `[O-][n+]1nc2ccccc2c2ccccc21`, the Inhibition in the experiment with Staphylococcus aureus is 3.86%; in the experiment on Acinetobacter baumannii it was -1.94%; in the experiment with Escherichia coli, -9.04%; with Klebsiella pneumoniae it was 13.55%; in the experiment with Candida albicans it was 6.35%; with Cryptococcus neoformans, 8.25%.
Take `O=C(/C=C/c1ccc(Cl)s1)c1ccc(Cl)s1`: the Inhibition in the experiment on Staphylococcus aureus was 14.77%; in the experiment with Acinetobacter baumannii, 5.48%; with Escherichia coli, -1.03%; with Klebsiella pneumoniae, 0.02%; with Candida albicans, 4.39%; with Cryptococcus neoformans, -6.98%.
For `Cn1c(CO)cnc1-c1ccccc1`, the Inhibition is 2.4% with Staphylococcus aureus; 0.07% in the experiment on Acinetobacter baumannii; -8.68% in the experiment with Escherichia coli; 2.59% in the experiment on Klebsiella pneumoniae; 2.13% in the experiment with Candida albicans; -3.98% in the experiment on Cryptococcus neoformans.
As to `Cc1nn(-c2ccccc2)c2c1C(c1ccc([N+](=O)[O-])cc1)C(C#N)=C(N)O2` (stereo not given), the Inhibition is 11.47% in the experiment on Staphylococcus aureus; 2.7% in the experiment with Acinetobacter baumannii; 1.25% in the experiment on Escherichia coli; 12.44% in the experiment on Klebsiella pneumoniae; -1.55% in the experiment with Candida albicans; -5.09% in the experiment on Cryptococcus neoformans.

These data come from ChEMBL document CHEMBL4296182, “CO-ADD screening of NIH NCI Diversity Set V”.
